Hit rate of the full screen: of about 1,700 compounds, about 150 (8.8%) were called active. About 19% were inconclusive and are not listed.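 Rule for the calls: active = fluorescence change differing from the plate's solvent-only control wells at 99.7% confidence in both duplicates, whether higher or lower; inconclusive = differs from solvent controls in only one of two duplicates; inactive = the rest.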 Only a sample is shown.
Target: Muscarinic acetylcholine receptor M4 (Rattus norvegicus) (UniProt P08485)
Sequence (P08485 whole entry, looked up): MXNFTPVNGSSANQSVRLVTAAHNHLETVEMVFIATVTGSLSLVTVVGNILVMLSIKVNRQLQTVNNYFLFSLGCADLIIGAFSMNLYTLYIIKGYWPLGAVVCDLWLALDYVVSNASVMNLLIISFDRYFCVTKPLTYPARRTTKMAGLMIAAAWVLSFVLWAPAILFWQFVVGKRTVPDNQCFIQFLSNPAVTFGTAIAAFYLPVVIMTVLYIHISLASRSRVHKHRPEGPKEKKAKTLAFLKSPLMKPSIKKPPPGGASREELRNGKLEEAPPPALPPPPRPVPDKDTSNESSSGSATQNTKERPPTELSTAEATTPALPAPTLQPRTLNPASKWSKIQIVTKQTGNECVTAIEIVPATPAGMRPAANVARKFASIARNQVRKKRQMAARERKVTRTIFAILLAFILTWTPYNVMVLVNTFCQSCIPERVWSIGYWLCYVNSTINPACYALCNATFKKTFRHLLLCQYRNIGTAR
Experiment: agonist activity at rat M4 receptor, confirmation, counter-screen for M1 allosteric modulator project, cell-based, agonist mode (AID 1741)
Conditions: CHO M4/Gqi5 cells, Fluo-4 calcium fluorescence, at 10 µM, actives lie on both sides

SMILES | fluorescence change (max-min)
Cc1ccc2oc(=O)c3cnn(CC(=O)N4CCN(c5ccccn5)CC4)c3c2c1 | -22 (inactive)
COc1ccccc1N1CCN(C(=O)c2c(-c3c(Cl)cccc3Cl)noc2C)CC1 | -27 (inactive)
COC(=O)c1ccc(CSc2nc3ccccc3c(=O)n2-c2cccc(OC)c2)o1 | -28.9 (inactive)
O=C(c1ccccc1)c1ccc(OC(=O)N2CCCC2)cc1 | -25.9 (inactive)
CCn1c(NCCc2ccc(OC)c(OC)c2)nc2c1c(=O)n(C)c(=O)n2C | -47.9 (inactive)
CCN(CC)c1ccc2cc(C(=O)O)c(=O)oc2c1 | 137 (inactive)
CCOc1ccc2[nH]c(=O)c(CN(Cc3nnnn3Cc3ccccc3)CC3CCCO3)cc2c1 (stereo unspecified) | -7.46 (inactive)
CCOC(=O)C1CCCN(C(=O)c2ccc(CS(=O)(=O)c3ccc(Br)cc3)o2)C1 (stereo unspecified) | -59.9 (inactive)
O=C(NCCc1ccc2c(c1)OCCO2)c1cc2ccccc2o1 | -9.99 (inactive)
Cc1nn2c(c1-c1ccccc1)N=C(c1ccco1)CC2c1ccccc1 (stereo unspecified) | 5.67 (inactive)
Cc1ccc(S(=O)(=O)Nc2ccc3ncccc3c2)cc1 | -7.21 (inactive)
O=C(Cn1cc(C(=O)c2cccs2)c2ccccc21)NCc1cccs1 | -25 (inactive)
CC(=O)OC(C)C[N+](C)(C)C (stereo unspecified) | 146 (active)
Cc1nc2ccccc2c2oc(C(=O)NCC3CCCO3)cc12 (stereo unspecified) | -66.7 (inactive)
Fc1ccc2[nH]c3c(N4CCSCC4)ncnc3c2c1 | -68.8 (inactive)
O=C(Nc1cccc(NC(=O)N2CCN(c3ccccc3)CC2)c1)N1CCN(c2ccccc2)CC1 | -12.4 (inactive)
c1n[nH]c(NCc2ccc3c(c2)OCO3)n1 | -28.2 (inactive)
O=C(Nc1cccc(-c2nnc(-c3ccccc3)o2)c1)C1CCCO1 (stereo unspecified) | -67.5 (inactive)
O=C(CSCc1cccs1)N1CCCC1 | -76.4 (inactive)
COc1ncnc2c1N=C1CC(C)(C)CC(N)=C1S2 | 136 (active)
CCOC(=O)c1cc2n(c1N)-c1ccccc1C2=O | 2020 (active)
N#CC1=C(N)Oc2c(sc3ccccc23)C1c1ccco1 (stereo unspecified) | 50 (inactive)

SMILES | fluorescence change (max-min)
COc1ccc2nc(N3CCCC(O)C3)c(C#N)cc2c1 (stereo unspecified) | 176 (active)
COc1ccc(C2C(C(=O)N3CCN(c4ccc(OC)cc4)CC3)c3ccccc3C(=O)N2C)cc1 (stereo unspecified) | -57.8 (inactive)
C(=N\n1cnnc1)/c1cccnc1 | -25.3 (inactive)
CCOc1nc(-c2ccc(OC)cc2)ccc1-c1noc(-c2cc(OC)c(OC)c(OC)c2)n1 | 18.4 (inactive)
CC1CCCC(C)N1C(=O)CN1CCN(c2nc(-c3ccc(F)cc3)cs2)CC1 (stereo unspecified) | -9.73 (inactive)
Cn1c(C(=O)NCCc2ccsc2)cc2c(=O)n(C)c3ccccc3c21 | -42.5 (inactive)
CC(=O)Nc1ccc(NC(=O)CN2CCCC(C)C2)c(Cl)c1 (stereo unspecified) | -37.2 (inactive)
c1ccc2c(c1)OCC(CNc1ncnc3nc[nH]c13)O2 (stereo unspecified) | 1130 (active)
CCOc1cc(-c2nc3cc(C)ccn3c2NCC2CCCO2)ccc1O (stereo unspecified) | -60.7 (inactive)
CCOc1ccc2nc(N3CCCN(C(=O)Nc4ccccc4C)CC3)c(C#N)cc2c1 | 246 (active)
COc1cccc2c(C)c(C(=O)O)[nH]c12 | -9.04 (inactive)
COc1ccc(N(CC(=O)NC(C)(C)C)C(=O)c2ccco2)cc1 | -53.4 (inactive)
COc1ccccc1NC(=O)CSc1nnc(Cn2nnc(-c3ccccc3)n2)n1-c1ccccc1 | -51.1 (inactive)
Cc1cc(NC(=O)COc2ccc(Cl)cc2Cl)n(CCC#N)n1 | -13.8 (inactive)
COc1cccc(-n2cc3c(c2-c2ccccc2)c(=O)n(C)c(=O)n3C)c1 | -42.2 (inactive)
COc1cc(C(=O)Nc2oc(-c3ccccc3)c(-c3ccccc3)c2C#N)cc(OC)c1OC | -47.4 (inactive)
O=C(O)c1ccc(COCC(F)(F)F)cc1 | -14 (inactive)
CC(C)OCCCNc1ncnc2c1[nH]c1ccc(F)cc12 | -4.51 (inactive)
FC(F)(F)COc1nc(N2CCCCC2)nc(N2CCNCC2)n1 | -26.5 (inactive)
COc1ccc2[nH]c(=O)c(CN(CC3CCCO3)C(=O)Nc3ccccc3)cc2c1 (stereo unspecified) | -53.6 (inactive)
CC(NC(=O)CSc1nc2c(cc1C#N)CN(C)CC2)c1ccccc1 (stereo unspecified) | -18.9 (inactive)
O=C(Nc1nc(-c2ccc3c(c2)OCO3)cs1)c1ccncc1 | -52 (inactive)

SMILES | fluorescence change (max-min)
COCCNC(=O)C(c1ccc(C)o1)N(Cc1cccs1)C(=O)c1snc(C(N)=O)c1N (stereo unspecified) | -6.44 (inactive)
O=C1c2ccccc2-c2ncnc3c(N4CCOCC4)cc(N4CCOCC4)c1c23 | -22.7 (inactive)
CCCOc1ccccc1C1CC(=O)Nc2cc3c(cc21)OCO3 (stereo unspecified) | -71.7 (inactive)
Nc1ccc(SCCN2C(=O)c3ccccc3C2=O)cc1 | -77.3 (inactive)
COc1ccccc1N1CCN(C(=O)c2cn(-c3ccccc3)nc2-c2cccnc2)CC1 | -73.3 (inactive)
CN1C(=O)c2ccc(NC(=O)c3c(F)c(F)c(F)c(F)c3F)cc2C1=O | -27.8 (inactive)
CCCN1CC=C2C(C#N)=C(N)C(C#N)(C#N)C(c3cc(OC)ccc3OC)C2C1 (stereo unspecified) | 84.1 (inactive)
CCN=C1SC(CC(=O)Nc2ccc(C)cc2)C(=O)N1CC (stereo unspecified) | -71.4 (active)
O=C(NCCC1=CCCCC1)C1CCN(Cc2cnn(-c3ccccc3)c2-n2cccc2)CC1 | -67.1 (inactive)
Cc1nc(CNS(=O)(=O)c2ccc(Oc3ccccc3)cc2)cs1 | 2.92 (inactive)
CCOc1cc(N2CCOCC2)c(OCC)cc1NC(=O)COc1cccc2cccnc12 | -39.2 (inactive)
CC(C)(C)c1cc(CN2CCN(CCC#N)CC2)cc(C(C)(C)C)c1O | -27.3 (inactive)
COc1ccc(NC(=O)C2CCCN(S(=O)(=O)c3cccc4cccnc34)C2)cc1OC (stereo unspecified) | -56.1 (inactive)
COc1ccc(C(C(O)C(=O)c2c[nH]c3ccccc23)N2CCN(c3ccccc3)CC2)cc1 (stereo unspecified) | -6.79 (inactive)
CC(C[N+](C)(C)C)OC(N)=O (stereo unspecified) | 11.8 (inactive)
COc1ccc(Nc2oc(-c3ccccc3Cl)nc2C#N)cc1 | -74.3 (inactive)
Cc1cc2cc(CN(Cc3cccs3)Cc3nnnn3CC3CCCO3)c(=O)[nH]c2cc1C (stereo unspecified) | -27 (inactive)
CCOc1ccc(NC(=O)N2CC=C(n3c(=O)[nH]c4ccccc43)CC2)cc1 | -26.4 (inactive)
COc1ccc(CCNC(=O)C2CCN(c3nn4c(=O)cc(C)nc4s3)CC2)cc1OC | -40 (inactive)
O=C(CSc1nnc(-c2ccco2)n1Cc1ccccc1)NC(=O)NCc1ccco1 | -23.1 (inactive)
COc1ccc(N(C(=O)c2cccnc2)S(=O)(=O)c2ccc3c(c2)n(C)c(=O)n3C)cc1 | -59.4 (inactive)
COc1ccccc1NC1=NC(c2ccc(Cl)cc2)N=C(N)N1 (stereo unspecified) | -38.9 (inactive)

Reference: PubChem BioAssay AID1741 (Vanderbilt High Throughput Screening Facility, 2009)
